Screening results from PubChem.
HttQ103 aggreg: mutant huntingtin aggregation inhibition; PC12 HttQ103-GFP aggregates, Acumen cytometry, 40 h; Potency, µM (highest dose often 46.1 µM), actives largely listed as inhibitors; 220,000 tested, 1.1% active; note: nearly all actives have a fitted effect of over 60% in size
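Ecdysone-promoter PC12 model expressing HTT exon 1 Q103 fused to GFP, induced by tebufenozide at 100 nM final. Compounds titrated; aggregates sized 1–25 µm scored on a 488 nm laser cytometer.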
GoLoco inh red: blocks human Gai1 binding to RGS12 GoLoco peptide, red readout; P63096; Potency, µM (titrated, usually from 61.6 µM), most hits filed as inhibitors; AID 880; 230,000 tested, 0.44% active; Gai1:RGS12 GoLoco peptide FP, rhodamine, 10 min; active = well fitted inhibition curve with a large enough effect, not every such curve was filed as active; inactive = no such curve, though single readings can be large or run the other way; note: nearly all actives have a fitted effect of over 30% in size
Target sequence (P63096 whole entry, looked up): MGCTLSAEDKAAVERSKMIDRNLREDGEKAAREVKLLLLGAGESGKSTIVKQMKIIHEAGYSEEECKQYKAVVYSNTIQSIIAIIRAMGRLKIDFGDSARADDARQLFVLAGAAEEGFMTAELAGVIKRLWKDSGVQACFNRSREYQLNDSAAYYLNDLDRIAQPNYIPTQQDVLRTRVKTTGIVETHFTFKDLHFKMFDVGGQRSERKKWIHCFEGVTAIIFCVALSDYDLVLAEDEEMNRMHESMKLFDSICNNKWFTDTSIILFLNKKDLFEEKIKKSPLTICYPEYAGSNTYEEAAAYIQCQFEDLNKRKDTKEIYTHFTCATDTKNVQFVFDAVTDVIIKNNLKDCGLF
PNC assembly inh: blocks assembly of the perinucleolar compartment | activity change (PNC), negative = inhibition, % at 10 µM | PC3M PTB-GFP, PNC prevalence imaging, 16 h; active compounds read low | 140,000 tested, 3.1% active;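 active = readout at or below -70, meaning at least 70% loss of cells showing the perinucleolar compartment, a nuclear body marking cancer cells; inconclusive = readout between -30 and a set limit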
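Read-out is percentage of cells bearing a perinucleolar compartment, from automated 20x imaging of fixed, Hoechst-stained PC3M PTB-GFP cells. Cells were seeded 4 h, then exposed 16 h to compound (23 nl of library stock) in duplicate plates.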
HTT ATP protect: protects HTT-Q103 PC12 cells, measured by ATP | Potency, µM (series often up to 56.4 µM), actives largely listed as activators | PC12 HTT-Q103 induced, cytoprotection, ATP luminescence, 40 h | 230,000 tested, 0.14% active | AID 1471; note: nearly all actives have a fitted effect of over 45% in size
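ATP quantification (ATPlite) reports survival of PC12 cells in which tebufenozide, 100 nM final, switches on Htt exon 1 with 103 glutamines linked to GFP; compounds are titrated.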
ALDH1A1 block: blocks purified human ALDH1A1 activity; Purified ALDH1A1, NADH fluorescence, propionaldehyde substrate; AID 1030; Potency, µM (top dose mostly 75.3 µM), most hits filed as inhibitors; P00352; 220,000 tested, 7.3% active; active = well fitted inhibition curve with a large enough effect, not every such curve was filed as active; inconclusive = small, poorly fitted or top-dose-only effect, or another doubt; inactive = no such curve, though single readings can be large or run the other way
HPGD inh: blocks human HPGD enzyme activity. Potency, µM, hits mostly inhibitors. AID 894. purified HPGD, NADH fluorescence kinetic, PGE2 substrate. P15428. 150,000 tested, 4.3% active; active = well fitted inhibition curve with a large enough effect, not every such curve was filed as active; inconclusive = small, poorly fitted or top-dose-only effect, or another doubt; inactive = no such curve, though single readings can be large or run the other way
Target sequence (P15428 whole entry, looked up): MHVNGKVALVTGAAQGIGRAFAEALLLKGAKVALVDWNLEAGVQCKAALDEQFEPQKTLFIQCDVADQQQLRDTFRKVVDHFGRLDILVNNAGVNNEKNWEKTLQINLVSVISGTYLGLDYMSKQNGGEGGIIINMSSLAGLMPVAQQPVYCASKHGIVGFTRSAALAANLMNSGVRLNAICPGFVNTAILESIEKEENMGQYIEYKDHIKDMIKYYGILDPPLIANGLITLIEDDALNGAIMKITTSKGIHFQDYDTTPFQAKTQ
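20 nM HPGD preincubated 15 min at room temperature with compound in 50 mM Tris-HCl pH 8, 0.01% Tween 20. Started with 1 mM NAD+ and 30 uM prostaglandin E2; NADH fluorescence (360/450 nm) read 5 times over 30-s intervals, last minus first.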
Large screens that a line does not name were inactive. Most compounds without a hit are left out; they make up all but 11% or so of the library. Unless noted, calls come from the whole dose curve; as a rule, active = well fitted curve in the direction sought with a large enough effect; inconclusive = small, poorly fitted or top-dose-only effect, or another doubt; inactive = no such curve, though single readings can be large; an effect the other way counts as inactive or inconclusive.

O=C1CN(C(=O)c2ccc(Br)o2)C(c2ccc(F)cc2)c2cc(Cl)ccc2N1 (stereo not drawn)	PNC assembly inh inconclusive, ALDH1A1 block 22µM
COC(=O)c1c(NC(=O)C2CC2)sc2c1CCCC2	PNC assembly inh inconclusive
CCCCc1ncc(/C=C(\Cc2cccs2)C(=O)O)n1Cc1ccc(C(=O)O)cc1	none (no result: PNC assembly inh, ALDH1A1 block, HPGD inh)
COC(=O)c1cc(Cl)c(NC(=O)/C=C/c2ccc(Cl)cc2Cl)cc1OC	ALDH1A1 block inconclusive, HPGD inh inconclusive
O=S(=O)(c1ccc(Cl)cc1)N1c2ccccc2Oc2nc3ccccc3nc21	ALDH1A1 block 25µM
Cc1nc(CCN2C(=O)c3ccccc3C2=O)cs1	PNC assembly inh -111
CCOc1ccccc1OCCOCCN1CC(C)OC(C)C1 (stereo not drawn)	PNC assembly inh -87
COC(=O)c1ccc(Cl)cc1NC(=O)/C=C/c1ccc(C)o1	HttQ103 aggreg inconclusive, PNC assembly inh -124, ALDH1A1 block 20µM, HPGD inh inconclusive (no result: HTT ATP protect)
Cc1[nH]c(=O)[nH]c(=O)c1CSc1nnc(CCCCCNC(=O)OC(C)(C)C)o1	HPGD inh 25µM
Cc1cc(NC(=O)CN2CC3CC(C2)c2cccc(=O)n2C3)nc2c1c(=O)oc1ccccc12 (stereo not drawn)	PNC assembly inh inconclusive, ALDH1A1 block 28µM
CCCOc1ccc(/C=C2\SC(=S)N(CC3CCCO3)C2=O)cc1 (stereo not drawn)	ALDH1A1 block 6.31µM
CCOc1ccc(-c2[nH]nc3c2C(c2ccc(O)cc2)C(C#N)=C(N)O3)cc1 (stereo not drawn)	PNC assembly inh inconclusive, ALDH1A1 block 17.8µM
O=C(NC1=NCCS1)c1cc(-c2ccc(F)cc2)nc2ccccc12	PNC assembly inh inconclusive
COc1ccc(C(=O)N(Cc2ccco2)Cc2cccs2)c(O)c1	PNC assembly inh inconclusive, ALDH1A1 block 13µM, HPGD inh inconclusive
Cc1cc(C)n(-c2nnc3n2N=C(c2c[nH]c4ccccc24)CS3)n1	none
Cc1cc(C)c(S(=O)(=O)/N=C2\C=CC(=O)C(Cl)=C2)c(C)c1	ALDH1A1 block inconclusive, HPGD inh 20µM
COc1ccc(C(=O)c2coc3ccc(O)c(CN4CCCCC4)c23)cc1	ALDH1A1 block 13µM
Cc1c(C(=O)NCc2ccc3c(c2)OCO3)sc2nc(-c3ccc(F)cc3)cn12	HttQ103 aggreg 0.89µM
COc1cccc(Cn2c(=O)c(-c3ccc(F)cc3)nc3cnc(OC)nc32)c1	ALDH1A1 block inconclusive (no result: HttQ103 aggreg, PNC assembly inh, HPGD inh)
O=C(NC1CC1)C1CCN(c2ncnc3c2sc2cccc(F)c23)CC1	ALDH1A1 block inconclusive, HPGD inh 16µM
CCc1ccccc1O	none (no result: HttQ103 aggreg, PNC assembly inh)
C/C(CC(C)(C)c1ccccc1)=N\NS(=O)(=O)c1ccccc1	HttQ103 aggreg inconclusive, HTT ATP protect inconclusive, ALDH1A1 block 13µM (no result: PNC assembly inh, HPGD inh)
CC(C)Cn1c(N)c(C(=O)COC(=O)c2cnc(Cl)c(Cl)c2)c(=O)n(C)c1=O	ALDH1A1 block 0.447µM (no result: PNC assembly inh, HPGD inh)
Cc1cc(C)n(-c2ccc(C(=O)NC(C)C)cc2)n1	HPGD inh 20µM
COc1ccccc1N1CCN(CC(=O)Nc2ccc(Cl)c(C(F)(F)F)c2)CC1	HttQ103 aggreg inconclusive, ALDH1A1 block inconclusive
Nc1ccc(N2CCN(c3ccc(F)cc3)CC2)cc1	HttQ103 aggreg inconclusive, ALDH1A1 block 22µM (no result: PNC assembly inh, HPGD inh)
Cc1cc(NC(=O)CSc2ncn(-c3ccccc3)n2)no1	ALDH1A1 block inconclusive
CC(C)OC(=O)Nc1ccc(-c2ccc(NC(=O)OC(C)C)cc2Cl)c(Cl)c1	none (no result: PNC assembly inh, ALDH1A1 block, HPGD inh)
O=C(O)/C=C/c1coc2ccccc2c1=O	none
O=[N+]([O-])c1cccc(NC(=S)NCc2ccncc2)c1	ALDH1A1 block 9.46µM (no result: PNC assembly inh, HTT ATP protect, HPGD inh)
COC(=O)c1ccc(Cn2nc(C)c(Cl)c2C)o1	ALDH1A1 block 28.2µM
O=C(O)COc1ccc(C(=O)Cc2ccc3c(c2)OCCCO3)c(O)c1	ALDH1A1 block 22.4µM, HPGD inh inconclusive
CC(=O)Nc1ccc(S(=O)(=O)Nc2nc3ccccc3nc2N2CCCCCC2)cc1	ALDH1A1 block 7.1µM
CNC(=O)[C@H](C)/C=C/C(NC(=O)OCc1ccccc1)c1ccc(C(=O)OC)cc1 (stereo partly drawn)	ALDH1A1 block inconclusive (no result: HttQ103 aggreg, PNC assembly inh)
Cc1ccc(C)c(C(=O)N(Cc2nc(-c3ccc(Cl)cc3)no2)C(C)C)c1	HttQ103 aggreg 22µM
COc1ccc(CC(=O)Nc2nc(-c3cccnc3)cs2)cc1	PNC assembly inh inconclusive (no result: HTT ATP protect)
CC(=O)Nc1ccn(-c2ccccc2)n1	HttQ103 aggreg inconclusive, PNC assembly inh -118.9
O=C1NC(c2ccccc2)Nc2c1sc(=S)n2-c1ccccc1 (stereo not drawn)	HttQ103 aggreg inconclusive, ALDH1A1 block 32µM (no result: PNC assembly inh, HPGD inh)
O=C(O)CNC(=O)C(Cc1ccccc1)NC(=O)OCc1ccccc1 (stereo not drawn)	none (no result: PNC assembly inh, HPGD inh)
Cc1ccc(C(=O)Nc2nc(C(C)(C)C)cs2)s1	HttQ103 aggreg inconclusive, ALDH1A1 block inconclusive
COc1ccc(C(=O)Nc2ccc(N3CCOCC3)cc2)cc1S(=O)(=O)NC1CCCC1	none (no result: PNC assembly inh, HPGD inh)
O=C(C1CCCN1C(=O)c1cccs1)N1CCc2ccccc21 (stereo not drawn)	PNC assembly inh -98, ALDH1A1 block inconclusive
CCn1c2ccccc2c2cc(N=C3SC(CC(=O)Nc4ccccc4OC)C(=O)N3C)ccc21 (stereo not drawn)	none
CCOc1ccc(NC(=O)C(Cc2ccccc2)NC(=O)C2CCCCC2)cc1 (stereo not drawn)	none
COc1ccc(C2CC(c3ccc(Br)cc3)=NN2C(=O)CSC2=NCCS2)cc1 (stereo not drawn)	PNC assembly inh inconclusive, ALDH1A1 block inconclusive, HPGD inh inconclusive
CN(C(=O)COC(=O)c1ccc[nH]c1=O)C1CCCCC1	none (no result: PNC assembly inh, HPGD inh)
C=C(C)C1Cc2c(ccc(C(=O)O)c2O)O1 (stereo not drawn)	none (no result: HttQ103 aggreg, PNC assembly inh, HTT ATP protect)
Cc1ccc(CN2CCC(CO)(CC3CCCCO3)CC2)o1 (stereo not drawn)	none (no result: PNC assembly inh, HPGD inh)
COc1ccc(C(=O)N2CCC3(CC2)CN(C(=O)NC(C)C)C3)cc1	HTT ATP protect inconclusive (no result: HttQ103 aggreg, PNC assembly inh)
COc1ccc(Cc2nnc(NC(=O)c3c(-c4ccccc4)noc3C)s2)cc1	none
COc1cc2c(cc1NC(=O)CN1CCN(S(=O)(=O)c3ccc(C)cc3)CC1)oc1ccccc12	PNC assembly inh inconclusive, HPGD inh inconclusive
CCOC(=O)C(C)Oc1ccc2c(-c3cccc([N+](=O)[O-])c3)cc(=O)oc2c1 (stereo not drawn)	ALDH1A1 block inconclusive, HPGD inh 35µM
N#C[C@H](C(=O)O)C(c1c(Cl)cccc1Cl)[C@H](C#N)C(=O)O	none (no result: HttQ103 aggreg, PNC assembly inh)
CN(C)Cc1ccccc1-c1ccc2ncnc(NC3CC3)c2c1	none (no result: HttQ103 aggreg, PNC assembly inh)
COc1ccc(CNC(=O)C(c2cccs2)N(Cc2ccco2)C(=O)Cc2cccs2)cc1 (stereo not drawn)	HttQ103 aggreg inconclusive, ALDH1A1 block 2µM
